Reference: PubChem BioAssay
The list shows a part of the results. Calls of active or inactive are those of the source.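 The calls were made as follows, unless noted: active = mean inhibition over 43.08%, the solvent-only control mean plus 3 SD; inactive = the rest.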

Experiments:
[1] = target: Nuclear receptor coactivator 3 (Homo sapiens) (UniProt Q9Y6Q9); experiment: NCOA3 GAL4-fusion reporter inhibition – cell-based, luminescence, quadruplicate, confirmation (AID 588792); conditions: HEK293 GAL4-SRC3 luciferase reporter, at 3.6 µM, active compounds read high;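 also: 0% = DMSO treated cells and 100% = gossypol at 36 µM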
Sequence of Nuclear receptor coactivator 3 (Homo sapiens) (Q9Y6Q9 whole entry, looked up, the tested form may be a part): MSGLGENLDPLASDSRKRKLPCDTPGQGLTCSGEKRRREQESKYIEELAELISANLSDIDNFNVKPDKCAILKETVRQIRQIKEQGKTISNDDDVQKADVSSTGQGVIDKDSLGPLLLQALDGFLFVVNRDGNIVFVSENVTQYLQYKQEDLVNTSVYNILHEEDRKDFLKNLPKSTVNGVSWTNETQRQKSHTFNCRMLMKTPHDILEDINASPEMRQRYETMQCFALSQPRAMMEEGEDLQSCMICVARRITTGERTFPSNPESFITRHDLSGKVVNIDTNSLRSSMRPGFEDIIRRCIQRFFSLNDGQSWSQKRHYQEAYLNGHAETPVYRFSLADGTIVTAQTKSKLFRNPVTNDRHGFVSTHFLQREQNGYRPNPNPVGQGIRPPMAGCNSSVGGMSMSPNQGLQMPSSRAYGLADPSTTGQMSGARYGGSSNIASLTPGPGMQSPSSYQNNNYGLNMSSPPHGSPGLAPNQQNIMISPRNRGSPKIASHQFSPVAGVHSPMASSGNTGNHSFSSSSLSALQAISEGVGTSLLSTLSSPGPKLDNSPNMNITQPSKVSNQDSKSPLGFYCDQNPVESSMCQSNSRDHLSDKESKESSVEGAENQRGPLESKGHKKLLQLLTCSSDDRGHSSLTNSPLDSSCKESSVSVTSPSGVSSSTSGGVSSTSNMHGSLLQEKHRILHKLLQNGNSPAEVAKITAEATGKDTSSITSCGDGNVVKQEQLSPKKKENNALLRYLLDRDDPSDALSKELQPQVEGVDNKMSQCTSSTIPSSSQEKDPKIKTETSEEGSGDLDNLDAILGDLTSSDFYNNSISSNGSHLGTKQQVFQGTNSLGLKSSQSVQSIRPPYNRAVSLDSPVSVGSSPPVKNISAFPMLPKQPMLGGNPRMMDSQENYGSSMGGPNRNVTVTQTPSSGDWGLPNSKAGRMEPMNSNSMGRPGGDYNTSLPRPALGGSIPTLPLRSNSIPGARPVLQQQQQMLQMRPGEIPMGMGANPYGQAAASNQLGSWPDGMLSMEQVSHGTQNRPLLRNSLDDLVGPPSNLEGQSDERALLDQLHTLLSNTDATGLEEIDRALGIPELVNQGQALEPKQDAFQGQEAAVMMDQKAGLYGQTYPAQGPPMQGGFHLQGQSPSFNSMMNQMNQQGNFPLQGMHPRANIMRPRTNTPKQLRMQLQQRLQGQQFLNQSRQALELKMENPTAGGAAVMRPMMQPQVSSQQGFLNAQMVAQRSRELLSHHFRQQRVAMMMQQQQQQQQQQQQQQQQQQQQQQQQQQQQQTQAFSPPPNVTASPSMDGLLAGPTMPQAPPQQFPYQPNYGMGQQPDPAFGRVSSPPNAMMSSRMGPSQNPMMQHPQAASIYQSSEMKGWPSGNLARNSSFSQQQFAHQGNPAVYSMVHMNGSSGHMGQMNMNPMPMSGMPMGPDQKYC

[2] = test system: transactivating tegument protein VP16 (Human herpesvirus 1), Gal4-VP16 luciferase reporter; experiment: repression of VP16-driven luciferase reporter – cell-based, luminescence, high throughput, counter-screen for SRC3 inhibitor project (AID 588794; in the data active = inhibition above about 30%); conditions: mammalian cells, at 3.6 µM, active compounds read high
[3] = target: Nuclear receptor coactivator 1 (Homo sapiens) (UniProt Q15788); experiment: NCOA1 GAL4-fusion reporter inhibition – cell-based, luminescence, quadruplicate, confirmation (AID 588820;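 active = mean inhibition above 46.68%, the untreated control wells mean plus 3 SD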;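 also: 0% = DMSO wells and 100% = gossypol 36 µM treated wells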); conditions: HEK293 GAL4-SRC1 luciferase reporter, at 3.6 µM, active compounds read high
Sequence of Nuclear receptor coactivator 1 (Homo sapiens) (Q15788 whole entry, looked up, the tested form may be a part): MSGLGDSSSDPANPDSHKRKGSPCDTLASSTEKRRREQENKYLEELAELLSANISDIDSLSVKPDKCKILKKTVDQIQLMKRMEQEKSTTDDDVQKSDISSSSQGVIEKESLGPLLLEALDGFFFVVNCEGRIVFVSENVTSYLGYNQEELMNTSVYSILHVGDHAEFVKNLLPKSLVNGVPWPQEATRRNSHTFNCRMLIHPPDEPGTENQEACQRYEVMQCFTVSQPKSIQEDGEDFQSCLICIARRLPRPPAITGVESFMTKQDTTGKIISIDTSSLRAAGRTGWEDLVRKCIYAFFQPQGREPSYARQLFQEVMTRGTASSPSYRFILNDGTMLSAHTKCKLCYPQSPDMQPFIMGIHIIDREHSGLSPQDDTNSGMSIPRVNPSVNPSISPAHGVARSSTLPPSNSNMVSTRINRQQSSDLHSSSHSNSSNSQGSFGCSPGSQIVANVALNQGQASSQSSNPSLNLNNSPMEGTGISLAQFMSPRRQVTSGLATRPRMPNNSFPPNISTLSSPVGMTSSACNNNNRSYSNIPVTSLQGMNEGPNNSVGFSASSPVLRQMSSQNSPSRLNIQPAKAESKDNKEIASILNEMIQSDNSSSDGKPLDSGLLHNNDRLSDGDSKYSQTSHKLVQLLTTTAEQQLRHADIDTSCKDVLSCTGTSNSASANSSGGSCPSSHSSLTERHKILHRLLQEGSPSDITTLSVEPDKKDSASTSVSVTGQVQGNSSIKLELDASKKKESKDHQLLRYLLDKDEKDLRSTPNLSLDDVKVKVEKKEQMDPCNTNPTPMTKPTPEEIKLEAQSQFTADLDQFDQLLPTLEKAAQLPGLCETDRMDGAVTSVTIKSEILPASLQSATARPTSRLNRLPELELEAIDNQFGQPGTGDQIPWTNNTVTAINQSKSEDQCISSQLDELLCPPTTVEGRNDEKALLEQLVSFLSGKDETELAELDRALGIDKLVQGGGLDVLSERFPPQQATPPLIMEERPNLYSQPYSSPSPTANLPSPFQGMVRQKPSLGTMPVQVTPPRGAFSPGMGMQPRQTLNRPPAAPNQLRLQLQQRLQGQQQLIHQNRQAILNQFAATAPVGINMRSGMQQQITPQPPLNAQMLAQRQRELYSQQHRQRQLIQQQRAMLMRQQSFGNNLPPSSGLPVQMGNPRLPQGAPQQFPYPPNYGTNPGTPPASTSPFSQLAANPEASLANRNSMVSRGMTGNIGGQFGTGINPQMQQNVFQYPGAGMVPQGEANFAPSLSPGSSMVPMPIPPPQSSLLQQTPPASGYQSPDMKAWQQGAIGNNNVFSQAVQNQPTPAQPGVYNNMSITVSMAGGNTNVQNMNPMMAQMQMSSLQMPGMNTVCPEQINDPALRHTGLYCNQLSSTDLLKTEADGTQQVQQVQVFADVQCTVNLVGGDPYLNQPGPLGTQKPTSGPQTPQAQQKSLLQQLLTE

[4] = repression of VP16-driven luciferase reporter – cell-based, luminescence, high throughput, counter-screen for SRC1 inhibitor project (AID 588824; in the data active = inhibition above about 25%); conditions: cell-based VP16 transactivation luciferase luminescence; at 3.6 µM; active compounds read high
[5] = target: Photoreceptor-specific nuclear receptor (Homo sapiens) (UniProt Q9Y5X4); experiment: retest of NR2E3-NCOR disrupting agonists – cell-based, luminescence, CHO-S two-hybrid, confirmation (AID 624378;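 active = average inhibition above a cutoff equal to the mean inhibition of all tested compounds plus one SD, cut at about 70% in these data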;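 also: 0% = DMSO in NR2E3 cells and 100% = DMSO in cells lacking NR2E3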); conditions: CHO-S mammalian two-hybrid NR2E3-NCOR, luciferase luminescence; at 3.98 µM; active compounds read high
Sequence of Photoreceptor-specific nuclear receptor (Homo sapiens) (Q9Y5X4 whole entry, looked up, the tested form may be a part): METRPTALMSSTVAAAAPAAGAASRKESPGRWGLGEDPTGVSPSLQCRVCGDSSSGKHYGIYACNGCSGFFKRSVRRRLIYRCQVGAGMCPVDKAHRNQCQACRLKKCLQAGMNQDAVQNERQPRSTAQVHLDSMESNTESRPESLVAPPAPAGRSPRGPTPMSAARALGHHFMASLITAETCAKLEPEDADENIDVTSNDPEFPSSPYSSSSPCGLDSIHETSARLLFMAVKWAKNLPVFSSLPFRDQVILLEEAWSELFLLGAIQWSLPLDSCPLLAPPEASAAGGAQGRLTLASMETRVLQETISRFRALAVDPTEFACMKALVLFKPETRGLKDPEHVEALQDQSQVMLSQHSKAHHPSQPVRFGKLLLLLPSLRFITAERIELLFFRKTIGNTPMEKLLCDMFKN

[6] = nonselective effects on VP16 transactivation – cell-based, luminescence, CHO-S, high throughput, counter-screen for NR2E3 agonist project, confirmation (AID 624379;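 active = mean inhibition above a cutoff equal to the average over all tested compounds plus one standard deviation, cut at about 70% in these data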;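 also: luciferase from a UAS reporter driven by GAL4-VP16 transactivation; 0% = DMSO with VP16-transfected cells and 100% = DMSO with cells lacking VP16; higher means less reporter light so more repression of VP16 activity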); conditions: CHO-S GAL4-VP16 luciferase reporter, at 3.98 µM, active compounds read high
[7] = StAR promoter reporter inhibitors, counter-screen for LRH-1 inverse agonist project, cell-based, luminescence, high throughput (AID 651611; in the data active = inhibition above about 28%); conditions: StAR promoter luciferase reporter counterscreen, at 3.6 µM, active compounds read high
[8] = target: Nuclear receptor subfamily 5 group A member 2 (Homo sapiens) (UniProt O00482); experiment: NR5A2 activity suppression in reporter cells – cell-based, luminescence, confirmation (AID 651613; in the data active = inhibition above about 42%;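 also: HEK293T cells co-transfected with LRH-1 and StAR promoter luciferase reporter; 0% = vehicle wells and 100% = parental cells lacking receptor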); conditions: cell-based LRH-1 luciferase reporter, inverse agonism; at 3.6 µM; active compounds read high
Sequence of Nuclear receptor subfamily 5 group A member 2 (Homo sapiens) (O00482 whole entry, looked up): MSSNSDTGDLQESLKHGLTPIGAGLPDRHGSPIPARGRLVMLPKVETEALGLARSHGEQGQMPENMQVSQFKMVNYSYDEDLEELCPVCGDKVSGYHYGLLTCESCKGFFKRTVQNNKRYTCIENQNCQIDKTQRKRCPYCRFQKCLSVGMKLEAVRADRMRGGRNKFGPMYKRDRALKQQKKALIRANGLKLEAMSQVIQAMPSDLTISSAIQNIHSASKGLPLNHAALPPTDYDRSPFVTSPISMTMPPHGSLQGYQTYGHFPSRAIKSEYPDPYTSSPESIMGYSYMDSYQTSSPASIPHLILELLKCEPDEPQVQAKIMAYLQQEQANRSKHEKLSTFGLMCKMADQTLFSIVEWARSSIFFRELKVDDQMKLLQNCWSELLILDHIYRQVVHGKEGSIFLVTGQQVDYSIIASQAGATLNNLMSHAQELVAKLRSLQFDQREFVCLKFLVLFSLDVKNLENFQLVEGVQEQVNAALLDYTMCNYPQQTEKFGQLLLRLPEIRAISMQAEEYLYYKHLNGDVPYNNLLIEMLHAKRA

[9] = target: Steroidogenic factor 1 (Homo sapiens) (UniProt Q13285); experiment: inverse agonism at SF1 nuclear receptor – cell-based, luminescence, high throughput, counter-screen for LRH-1 inverse agonist project (AID 651614; in the data active = inhibition above about 44%;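 also: cells cotransfected with StAR promoter reporter and SF1 expression vector; 0% = vehicle on cells with receptor and 100% = vehicle on cells lacking receptor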); conditions: cell-based SF1 luciferase reporter, at 3.6 µM, active compounds read high
Sequence of Steroidogenic factor 1 (Homo sapiens) (Q13285 whole entry, looked up, the tested form may be a part): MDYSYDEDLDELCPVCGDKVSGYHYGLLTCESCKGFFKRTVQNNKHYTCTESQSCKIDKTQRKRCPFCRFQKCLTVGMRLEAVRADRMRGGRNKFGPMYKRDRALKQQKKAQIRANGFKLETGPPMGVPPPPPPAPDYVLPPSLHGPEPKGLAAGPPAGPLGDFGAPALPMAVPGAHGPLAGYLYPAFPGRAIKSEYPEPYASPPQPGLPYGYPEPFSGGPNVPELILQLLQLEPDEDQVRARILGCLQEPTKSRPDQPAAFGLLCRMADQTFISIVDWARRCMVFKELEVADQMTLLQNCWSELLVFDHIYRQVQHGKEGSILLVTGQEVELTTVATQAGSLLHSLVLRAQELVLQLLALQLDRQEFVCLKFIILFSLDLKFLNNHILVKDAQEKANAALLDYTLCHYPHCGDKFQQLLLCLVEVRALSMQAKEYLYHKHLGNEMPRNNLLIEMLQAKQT

[10] = compounds suppressing VP16-driven luciferase signal – cell-based, luminescence, high throughput, counter-screen for LRH-1 inverse agonist project (AID 651615; in the data active = inhibition above about 33%); conditions: Gal4-VP16 luciferase reporter cells, at 3.6 µM, active compounds read high
[11] = test system: transactivating tegument protein VP16 (Human herpesvirus 1); experiment: compounds suppressing VP16-driven luciferase signal – cell-based, luminescence, single concentration, counter-screen for SRC2 inhibitor project (AID 652007; in the data active = inhibition above about 36%); conditions: cell-based VP16 transactivation luciferase reporter, at 8.9 µM, active compounds read high
[12] = target: Nuclear receptor coactivator 2 (Homo sapiens) (UniProt Q15596); experiment: inhibition of GAL4-SRC2 driven luciferase expression – cell-based, luminescence, HEK293, triplicate, confirmation (AID 652008;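 active = mean inhibition above 46.5%, the solvent-only control mean plus 3 SD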;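 also: 0% = DMSO-treated cells and 100% = Gossypol at 36 µM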); conditions: HEK293 GAL4-SRC2 luciferase reporter, at 8.9 µM, active compounds read high

Measured: inhibition

O=c1[nH]c2ccccc2n1C1CCN(C(c2ccccc2)c2nnnn2Cc2ccccc2)CC1 (stereo not given)
inactive: [2] 16.8% | [3] -21.5% | [4] 15.1% | [5] 30.7% | [6] 4.07%
active: [1] 64.1%

O=[N+]([O-])c1ccc(N2CCOCC2)c2c1no[n+]2[O-]
inactive: [3] 23%
active: [1] 82.4% | [2] 62.9% | [4] 62.2% | [7] 94.1% | [8] 101% | [9] 92.6% | [10] 70.7%

CN(C)c1ccc(C(=O)N/N=C/C23CC[C@@H](O)CC2(O)CC[C@@H]2[C@@H]3CCC3(C)C(C4=CC(=O)OC4)CCC23O)cc1 (stereo not given in full)
inactive: [1] 1.62% | [2] 23.4% | [3] -57.9% | [4] 7.1%

C[C@@H]1O[C@@H](O[C@H]2C[C@@H](O)[C@]3(CO)[C@@H]4C(CC[C@]3(O)C2)[C@@]2(O)CC[C@H](C3COC(=O)C3)[C@@]2(C)C[C@H]4O)[C@H](O)[C@H](O)[C@H]1O (stereo not given in full)
inactive: [3] 5.8%
active: [1] 87.8% | [2] 47.1% | [4] 54.1% | [7] 92% | [8] 100% | [9] 85.2% | [10] 56.4%

O=c1[nH]c2ccccc2n1C1CCN(C(c2ccccc2OC(F)(F)F)c2nnnn2-c2ccc3c(c2)OCCO3)CC1 (stereo not given)
inactive: [1] 27.6% | [2] -1.84% | [3] -23.1% | [4] -0.24% | [8] 37.3%
active: [7] 61.8% | [9] 43.7% | [10] 39.8%

C=CCn1c(O)c(C(C)=NCc2cc(OC)cc(OC)c2)c(=O)[nH]c1=O
active: [1] 49.6% | [7] 42.4% | [8] 66.4% | [9] 57.7% | [10] 43.6%
inactive: [2] 28.2% | [3] 43% | [4] 24.5%

Cc1ccc(-c2cc(-c3ccccc3)cc(-c3ccccc3)[n+]2-c2ccccc2)cc1
active: [1] 86.4% | [2] 89.9% | [3] 67.6% | [4] 85.6% | [7] 83.6% | [8] 110% | [9] 91.4% | [10] 95.2% | [11] 70% | [12] 61.8%

O=C1NC2C(O)C(O)C(O)C(O)C2c2cc3c(c(O)c21)OCO3 (stereo not given)
active: [1] 97.3% | [2] 96% | [3] 93.4% | [4] 95% | [7] 96.4% | [8] 109% | [9] 97.7% | [10] 98.6% | [11] 79.7% | [12] 75.7%

CCC(C)NC(=O)CCC(=O)OC1O[C@H]2OC3(C)CC[C@H]4[C@H](C)CCC(C1C)C24OO3 (stereo not given in full)
active: [1] 63.7% | [2] 83.6% | [3] 47.4% | [4] 82% | [7] 75% | [8] 102% | [9] 91.8% | [10] 84.7%

CC(=O)OC1C(=O)OCC23CCC4(C)OC4C2OC2CC(OC(=O)C=CC=CC(=O)OCCC1C)C3(C)C21CO1 (stereo not given)
active: [1] 98.1% | [2] 96.5% | [3] 96.7% | [4] 96.3% | [7] 96.8% | [8] 110% | [9] 98.6% | [10] 95.3%

O=c1[nH]c2ccccc2n1C1CCN(C(c2cccc3ccccc23)c2nnnn2-c2ccc3c(c2)OCCO3)CC1 (stereo not given)
inactive: [1] 33.8% | [2] 12.5% | [3] -29.6% | [4] 10.9% | [8] 27.6% | [10] 27.7%
active: [7] 57.5% | [9] 44%

CC[n+]1c(/C=C/N(C)c2ccccc2)sc2ccc(Cl)cc21
inactive: [1] 28.9% | [3] 30.4% | [7] 23.7%
active: [2] 46.1% | [4] 48.8% | [8] 83.7% | [9] 73.4% | [10] 75%

COC(=O)C12OCC34C(CC5C(C)=C(O)C(=O)CC5(C)C3C(O)C1O)OC(=O)C(OC(=O)/C=C(\C)C(C)C)C24 (stereo not given)
active: [1] 99% | [2] 97.6% | [3] 98.1% | [4] 97.7% | [7] 96.7% | [8] 110% | [9] 98.9% | [10] 97.9%

C[C@H]1O[C@@H](OC2CC[C@]3(C=O)[C@H]4CC[C@]5(C)[C@@H](C6=CC(=O)OC6)CC[C@]5(O)[C@@H]4CC[C@]3(O)C2)CC2OC(C)(C)OC21 (stereo not given in full)
active: [1] 94.5% | [2] 85.3% | [3] 65.8% | [4] 83.1% | [7] 97.6% | [8] 111% | [9] 99.5% | [10] 93.3%
